The whole screen tested about 310,000 compounds, of which about 18,000 (5.8%) were called active. Not shown: some 22% with an inconclusive outcome. The sample holds actives, similar compounds and a random draw of the others, so the mix is not that of the screen. A number with no mark means an inactive call. Calls follow the shape of the dose curve; as a rule, active = well fitted inhibition curve with a large enough effect; inconclusive = small, poorly fitted or top-dose-only effect, or another doubt; inactive = no such curve, though single readings can be large or run the other way.
experiment: Primary qHTS for delayed death inhibitors of the malarial parasite plastid, 48 hour incubation; conditions: P. falciparum luciferase growth in erythrocytes; series mostly up to 28.7 µM; activity change, negative = inhibition: at the top concentration
Summary of the method: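 Compounds are pin-transferred into medium, infected erythrocytes (2% hematocrit, 0.1% parasitemia final) are added, and plates sit one parasite generation at 37 C in 5% CO2. Detection reagent is then added and luminescence measured.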
% is scaled to controls: 0 for no effect and ±100 for the full control effect; potency is read from the fitted curve at half-maximal effect.

First: O=C(C1CCC1)N1CCN(c2ccccc2)CC1
Second: COc1ccc(CN2CCCC(C(=O)N3CCCCC3)C2)cc1 (stereo not drawn)
The “activity change, negative = inhibition” value of the first is lower: -2.07% for the first, 40.7% for the second.

Going from `Cc1ccccc1NC(=O)Cn1cc(C(=O)C2CC2)c2ccccc21` to `Cc1ccccc1NC(=O)N1CCCC1C(=O)NCc1ccccc1` (stereo not drawn), the “activity change, negative = inhibition” value rises from -28.8% to 5.92%.

Compared with `Cc1ccc(CNC(=O)Cn2cnc(S(=O)(=O)N3CCCCC3)c2)o1`, `CCOc1ncccc1C(=O)OCC(=O)Nc1cccc(S(=O)(=O)N2CCCCCC2)c1` is higher in “activity change, negative = inhibition” value: 28.9% for the first, 60% for the second.

First: CCCOC1CCCN(C(=O)c2cc(COc3cncc(Cl)c3)on2)C1 (stereo not drawn)
Second: COc1ccc(C(C)=O)cc1COc1ccc(Cl)c(C)c1
The “activity change, negative = inhibition” value of the first is lower: 0% for the first, 51.1% for the second.

Going from `COc1ccc(/C=C/C(=O)Nc2cccnc2)cc1OC` to `CCc1ccc(OCC2c3cc(OC)c(OC)cc3CCN2C(C)=O)cc1` (stereo not drawn), the “activity change, negative = inhibition” value falls from 41% to -21%.

Going from `O=C(NC1CCCCC1)n1c(=O)oc2cc(S(=O)(=O)N3CCCCC3)ccc21` to `CCOC(=O)N1CCN(C(=O)c2cn(C)c3ccc(S(=O)(=O)N4CCCC4)cc3c2=O)CC1`, the “activity change, negative = inhibition” value falls from 47.3% to 13.4%.

First: COc1ccc(N2CCN(S(=O)(=O)c3cc(Br)cnc3N)CC2)cc1
Second: Cc1cc(=O)oc2cc(OCC(=O)N3CCN(c4ccc(F)cc4)CC3)c(Cl)cc12
The “activity change, negative = inhibition” value of the first is higher: -0.159% for the first, -15.6% for the second.

Going from `c1ccc(-c2nnc(N3CCOCC3)c3ccccc23)cc1` to `OCCN1CCN(c2nnc(-c3ccccc3)c3ccccc23)CC1`, the “activity change, negative = inhibition” value falls from 75.3% to -6.11%.

Going from `Cc1ccc(S(=O)(=O)CC(=O)Nc2sc(C)c(C)c2C(N)=O)cc1` to `CCc1cc(C(N)=O)c(NC(=O)c2ccc(OC)cc2)s1`, the “activity change, negative = inhibition” value rises from 1.71% to 64.5%.

Going from `O=C(NCc1ccncc1)NC12CC3CC(CC(C3)C1)C2` to `S=C(NCc1ccc(Cl)cc1)NC1CCCCC1`, the “activity change, negative = inhibition” value falls from 20.8% to -41.2%.

Compared with `CCN(CC)CCOC(=O)c1ccc(NC(=O)CNC(=O)c2ccccc2)cc1`, `Cc1cccc(C(=O)Nc2ccc(C(=O)N/N=C/c3cccc(C)n3)cc2)c1` is lower in “activity change, negative = inhibition” value: 20.2% for the first, -16.6% for the second.

Compared with `COc1ccc(-c2cc3ncccc3cn2)cc1`, `COc1ccc(C2/C(=C(/O)c3ccc4c(c3)CC(C)O4)C(=O)C(=O)N2Cc2ccncc2)cc1` (stereo not drawn) is lower in “activity change, negative = inhibition” value: 142% for the first, 25.6% for the second.

First: CC(CN1CCCCC1)c1ccccc1 (stereo not drawn)
Second: COc1ccccc1N1CCN(/N=C/c2ccc(O)cc2O)CC1
The “activity change, negative = inhibition” value of the first is lower: 6.05% for the first, 109% for the second.

First: O=C(NCCS(=O)(=O)c1ccc(Br)cc1)c1ccccc1Cl
Second: CC(C)n1c(=O)[nH]c2cc(C(=O)Nc3ccccc3)ccc21
The “activity change, negative = inhibition” value of the first is higher: 93.2% for the first, 9.6% for the second.

First: CCCCn1c(SCC(=O)N2CCOCC2)nc2c1c(=O)n(C)c(=O)n2C
Second: Cc1cc(C)c2nc(N3CCC(C(=O)NCCN4CCOCC4)CC3)sc2c1
The “activity change, negative = inhibition” value of the first is lower: -6.82% for the first, 11.7% for the second.

First: COCCN1C(=O)N(c2ccc(Cl)cc2)C(=O)C1CC(=O)Nc1cc(OC)cc(OC)c1 (stereo not drawn)
Second: CCc1ccc(NC(=O)CN2CCC(C(=O)c3ccc(OC)cc3)CC2)cc1
The “activity change, negative = inhibition” value of the first is higher: -8.22% for the first, -21.6% for the second.

Going from `CSCCC(NC(=O)c1ccco1)C(=O)Nc1cc(C)ccn1` (stereo not drawn) to `COc1ccc(CNC(=O)C2CCN(C(=O)c3ccco3)CC2)cc1`, the “activity change, negative = inhibition” value falls from 105% to 0.712%.

First: Cc1cccc(NC(=O)NC2(C)CCS(=O)(=O)C2)c1 (stereo not drawn)
Second: CCOC(=O)C1=C(C)NC(=S)NC1c1cccs1 (stereo not drawn)
The “activity change, negative = inhibition” value of the first is higher: 3.57% for the first, 1.1% for the second.

Going from `O=C(CCc1ccccc1)Nc1ccnn1C1CCN(Cc2ccc(OCCO)cc2)CC1` to `O=C(Nc1ccccc1N1CCOCC1)c1ccc(OCc2cscn2)cc1`, the “activity change, negative = inhibition” value falls from -12.5% to -12.9%.

In the case of `CCOC(=O)N1CCN(C(=O)C(=O)Nc2sc3c(c2C#N)CC(C)(C)OC3)CC1`, the “activity change, negative = inhibition” value was 16%.

With `CCn1nc(C)c(NC(=O)/C=C/c2ccc(OC)c(COc3ccc(Br)cc3)c2)c1C` the Potency was 8.28 µM (active).
For `CC(C)COC(=O)n1c(=O)oc2ccc(S(=O)(=O)N3CCCCC3)cc21`, the Potency was 10.4 µM (active).
In the case of `CCCC(=O)N1CCN(c2nnc(-c3ccc(C)cc3)c3ccccc23)CC1`, the Potency was 4.15 µM (active).
For `S=C(NCc1ccc(Cl)cc1)NC12CC3CC(CC(C3)C1)C2`, the Potency was 11.7 µM (active).
For `CCCC(C(=O)OCCN(CC)CC)(c1ccccc1)c1ccccc1`, the Potency was 6.01 µM (active).
With `CCC(C(=O)OCCN(CC)CC)c1ccccc1` (stereo not drawn) the Potency was “inactive”.
With `COc1ccc(C(O)(C2CCCCC2)C(CN2CCCC2)c2ccccc2)cc1` (stereo not drawn) the Potency was 11.7 µM (active).
For `CC1CC2=C(CC1/C=N/NC(N)=S)C(C)(C)CCC2` (stereo not drawn), the Potency was 13.1 µM (active).
For `COCCN(CCOC)c1nc(N)c2c(N)nc3c(c2c1C#N)CC(=O)N3Cc1ccc(Cl)cc1`, the Potency was 1.65 µM (active).
For `COCCOC(=O)C1=C(C)N=c2s/c(=C\c3cccs3)c(=O)n2C1c1cccs1` (stereo not drawn), the Potency was 4.15 µM (active).
In the case of `CN1CCN(c2ccc(NC(=O)c3ccc4c(c3)[nH]c(=O)n4Cc3ccc(F)cc3)cc2)CC1`, the Potency was 11.7 µM (active).
With `COc1ccc2[nH]c(=O)c(C3c4cc(OC)c(OC)cc4CCN3C(=O)c3ccco3)cc2c1` (stereo not drawn) the Potency was 13.1 µM (active).
For `CCc1cc(C(=O)c2ccc(OC)cc2)c(NC(=O)CN2CCN(C)CC2)s1`, the Potency was 5.22 µM (active).

For `CN1CCN(c2ccc(NC(=O)c3ccccc3)cc2)CC1`, the activity change, negative = inhibition was -20.4% [at 0.00184 µM].
